# The campaign covered roughly 1,200 compounds. About 840 (70%) were called active. The set was probably picked from earlier hits. Not all results are given here. Potency and affinity values are given separately. A number with no mark means an inactive call. The rule behind the calls is not given here.
# Assay: compounds inducing NF-kB luciferase expression – cell-based, SH-SY5Y, dose response (AID 1241)
# Conditions: SH-SY5Y NF-kB promoter luciferase reporter; series mostly up to 30 µM; fold induction over control: at the top concentration
row,Compound,fold induction over control
1,Cc1ccc(/C=C/C(=O)Nc2ccccc2C(N)=O)cc1,9.69
2,O=C(/C=C/Sc1ccccc1)c1ccc(Cl)cc1,12.1 [at 15 µM]
3,CC(=Nc1cccc(C)c1)c1sc2ccccc2c1O,12.8
4,Oc1ccc(-c2csc(-c3ccccc3)n2)cc1O,5.21
5,COC(=O)c1cc(-c2c(C)nn(-c3ccccc3)c2C)n[nH]1,1.72
6,Cc1ccc(C(=O)Nc2cccc(C(=O)O)c2)cc1,11.4
7,COc1ccc(C(=O)Nc2cccc(OC)c2)cc1,10.8
8,O=C(NC1CCCC1)c1cc(-c2cccs2)on1,27
9,O=C(NCCn1ccc2ccccc21)c1ccc2c(c1)OCO2,10.7
10,N/C(=N\OC(=O)c1ccc2c(c1)OCO2)c1ccc(Cl)cc1,5.91
11,Cc1ccc(COc2ccc(/C=N/O)cc2)cc1,13.4
12,O/N=C/c1ccc(OCc2ccccc2)c(Br)c1,12.7
13,O=C(NCCc1ccccc1)c1cc(-c2ccco2)on1,13
14,COc1ccc(/C(N)=N/OC(=O)CSc2ccccc2)cc1,12.8
15,O=C(CCSc1ccc(Cl)cc1)Nc1cccnc1,1.4
16,Cc1ccc(O)c(/C=N/NC(=O)c2[nH]ncc2Br)c1,10.8
17,CCCc1noc(-c2ccc(-c3ccccc3)cc2)n1,11.4
18,CCOC(=O)c1c(NC(=O)CC(C)C)sc(C(C)=O)c1C,2.09

row,Compound,fold induction over control
1,CCOC(=O)c1cc(C(=O)Nc2ccccc2F)nn1C,11.2
2,CCOC(=O)c1c(C)[nH]c(C(=O)Nc2ccc3c(c2)OCO3)c1C,11.5
3,CC(=O)Nc1ccc(N=Nc2ccccc2)cc1,12.1
4,COc1cccc(C(=O)Oc2ccccc2/C=C\C(=O)c2cc3ccccc3o2)c1,1.16
5,COc1ccc2cc(CCNC(=O)c3cccs3)c(=O)[nH]c2c1,8.36
6,O=C(/C(=C/c1ccc(Cl)cc1)c1nc2ccccc2[nH]1)c1ccccc1,0.3
7,CCOC(=O)C1=C(c2ccccc2)O/C(=C(/C#N)C(F)(F)F)S1,8.68 [at 7.5 µM]
8,COc1ccc(-c2cnn3c(N)c(S(=O)(=O)C(C)(C)C)cnc23)cc1,1.32
9,Cc1ccc(-c2nc3ccccc3s2)cc1NC(=S)NC(=O)c1ccccc1,4.53
10,CCc1nc2ccc(C(=O)O)cc2nc1CC,2.38
11,CCOc1ccc(NC(=O)c2nsc(Cl)c2Cl)cc1,9.51
12,O=C(OCC(=O)N1CCOCC1)c1ccccc1Cc1ccccc1,9.68
13,CC(C)(C)c1ccc(NC(=O)Nc2ccc(OCC(=O)N3CCOCC3)cc2)cc1,8.14
14,CCc1ccc(NC(=O)c2cc(C(C)C)on2)cc1,12.1
15,CCc1ccc(NC(=O)c2ccc3ncsc3c2)cc1,9.12
16,Cc1nc2ccc(NC(=O)Cc3ccccc3F)cc2s1,8.01
17,O=C(c1ccccc1)c1cnc(-c2ccccc2)s1,12.3
18,O=C(O)c1ccc(-c2nc(-c3ccc(Cl)cc3)cs2)cc1,12.6

# Source: PubChem BioAssay AID1241 (SRMLSC, 2008)
